Compounds with a hit are over-represented: about 19% of the library has one in this group of screens.
TDP1 cell CPT: growth inhibition of DT40 Tdp1-/-;hTDP1 cells with camptothecin (screen for TDP1 inhibitors) | Potency, µM (doses to about 46.2 µM), most hits filed as inhibitors | chicken DT40 Tdp1-/-;hTDP1 cells + 20 nM CPT, ATP luminescence, 48 h | 12% of 420,000 active; note: nearly all actives have a fitted effect of over 55% in size
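Chicken DT40 Tdp1-/- cells complemented with human TDP1, 400 cells/well, exposed to compounds plus 20 nM camptothecin for at least 48 h at 37 C; viability read as ATP content by CellTiter-Glo luminescence.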
HT1080-NT tox: kills 2HG-producing HT-1080-NT fibrosarcoma cells; 1.6% of 360,000 active; Potency, µM (top dose mostly 46.1 µM), usual class: cytotoxic; HT-1080-NT fibrosarcoma viability, CellTiter-Glo ATP luminescence, 48 h;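 note: NT is the 2HG producing partner of a matched IDH1 knockdown line; nearly all actives have a fitted effect of over 55% in size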
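Viability of the 2HG-overproducing fibrosarcoma line after 48 hours of compound exposure at 37 degrees C was determined by luminescence with CellTiter-Glo, and concentration-effect curves were then fitted and categorized.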
HT1080 IDH1KD tx: kills HT-1080 cells with IDH1 knockdown; HT-1080 IDH1 knockdown viability, ATP luminescence, 48 h; Potency, µM (highest dose often 46.1 µM), most hits filed as cytotoxic; 2% of 360,000 active; AID 686971
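After a 2 h attachment period, IDH1KD HT-1080 cells took pin-transferred compound for 48 h at 37 °C; ATP-based luminescence after 10 min room-temperature reagent incubation reported viability.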
IL1B secr inh: blocks inflammasome-driven IL-1 beta release. THP-1 LPS/ATP IL-1B secretion, AlphaLISA, 16 h; stronger effect = lower value. activity change, % at 57.5 µM. 4.7% of 360,000 active. AID 743279; in the data active = activity change below about -50%; inconclusive = mostly about -30% to -49%
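THP-1 cells pretreated 1 hr with compounds (up to 57.5 uM final), then stimulated with LPS (250 ng/mL final) plus ATP (1.25 mM final); secreted IL-1B measured by AlphaLISA after 16 hr, decreased signal indicating inhibition.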
DT40 TDP1 no CPT: qHTS for Inhibitors of human tyrosyl-DNA phosphodiesterase 1 (TDP1): qHTS in cells in absence of CPT; DT40 Tdp1-/- hTDP1 cells, no CPT, ATP luminescence, 48 h; Potency, µM (highest dose often 46.2 µM), actives largely listed as inhibitors; 15% of 420,000 active; note: nearly all actives have a fitted effect of over 55% in size
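Readout: luminescence from CellTiter-Glo after 30 min in the dark at RT. Cells: DT40 Tdp1-/- with stable hTDP1, 400/well. Exposure: compounds alone, ≥48 hr, 37 °C.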
ELG1 DNA repair: blocks ELG1-dependent DNA repair in HEK293T cells; HEK293T ELG1-luciferase reporter, luminescence, 16 h; DNA damage induced by 5-fluorouridine; Potency, µM (highest dose often 46.1 µM), most hits filed as inhibitors; 2.3% of 330,000 active; note: nearly all actives have a fitted effect of over 55% in size
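Cells (2,000 per well) received 5-fluorouridine plus test compound or DMSO and were incubated 16 hr at 37 °C, 5% CO2. Luciferase activity was read by luminescence 30 min after ONE-Glo addition; signal suppression marked inhibition of damage-induced ELG1 function.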
Numbers stand for hits; . = inactive; ? = inconclusive; / = no result shown; [ ] = dose if it differs, or a comment. Unless noted, calls come from the whole dose curve; as a rule, active = well fitted curve in the direction sought with a large enough effect; inconclusive = small, poorly fitted or top-dose-only effect, or another doubt; inactive = no such curve, though single readings can be large; an effect the other way counts as inactive or inconclusive.

SMILES	TDP1 cell CPT	HT1080-NT tox	HT1080 IDH1KD tx	IL1B secr inh	DT40 TDP1 no CPT	ELG1 DNA repair
Cc1ccc(CNC(=O)Cn2c3ncccc3c(=O)n2-c2ccc(C)cc2)cc1	21µM	/	/	/	?	/
COc1cccc(CN(C(=O)/C=C/c2ccc(Cl)cc2)C2CCS(=O)(=O)C2)c1 (stereo unspecified)	?	.	.	-57.6	?	?
CC[C@H](C)C(N)c1cn([C@@H](CC(N)=O)C(=O)N2CCNCC2)nn1 (stereo partly specified)	.	.	.	.	.	.
Nc1cc(S(=O)(=O)N2CCCCC2)ccc1N1CCCCC1	?	.	.	.	?	.
COCC(=O)Nc1cc(C(=O)N[C@H]2CCCCNC2=O)c2c(c1)nc(-c1ccncc1)n2C	.[9.04 µM]	/	/	/	.	/
Cc1cc(C(=O)N2CCC2(C)C(=O)O)nn1C(C)(C)C (stereo unspecified)	.	.	.	.	.	/
Cc1ccccc1CN(C)Cc1cc(=O)oc2c(C)c(C)ccc12	?	.	?	.	?	.
CCCN(CCC)CCNC(=O)C1CCN(c2nc3ccc(CC)cc3s2)CC1	8.2µM	/	/	/	6.5µM	/
CN1CCN(c2ccc(CNC(=O)c3ccc(-c4ccnn4C)c4ccoc34)cc2)CC1	?	.	.	.	?	/
CC(C)CN1CCC(=O)N([C@H](COc2ccccc2)c2ccccc2)CC1	?	.	.	.	22µM	.
O=c1ccc2cc3c(-c4ccccc4)coc3cc2o1	.	.	.	.	.	.
O=[N+]([O-])c1cccc2c(Br)[nH]nc12	32µM	/	/	/	?	/
CS(=O)(=O)N(CC(=O)NCCSCc1ccccc1)c1cc(C(F)(F)F)ccc1Cl	21µM	/	/	/	15µM	/
CCN(C(=O)c1cc2c(C)nc3ccccc3c2o1)c1cc(Cl)ccc1OC	5.17µM	?	?	.	4.61µM	.
COc1cc(CN(C(=O)COc2ccc(C)cc2)c2ccccn2)cc(OC)c1OC	8.2µM	/	/	/	9.2µM	/
C/C(=N\NC(=S)Nc1cc(S(=O)(=O)N2CCOCC2)ccc1Cl)c1ccc(N2CCOCC2)cc1	2.91µM	.	.	.	2.59µM	?
Cc1nnc(SCC(=O)c2c(N)n(C3CC3)c(=O)[nH]c2=O)n1-c1ccccc1	.	.	.	.	.	.
COCCN(Cc1nnc(-c2cccs2)o1)C(=O)CN1C(=O)NC2(CCCCC2)C1=O	.	.	.	.	?	.
Cc1cc(N2CCCCC2)nc2ccc(NC(=O)c3ccc(Br)o3)cc12	?	?	?	-66	?	?
NNC(=O)CN1C(=O)Nc2ccc(Cl)cc2C1c1ccccc1 (stereo unspecified)	.	.	.	.	.	.
CC1=C(C(=O)N(C(C)C)C(C)C)CC(CC(=O)NCc2cccs2)C(=O)N1Cc1ccccc1 (stereo unspecified)	?	.	.	.	?	/
NS(=O)(=O)c1cc(C(=O)N=Nc2c(O)[nH]c3ccccc23)ccc1Cl	?	.	.	.	18µM	.
COc1cnc(-c2ccccc2)nc1Oc1cccc(C)c1	?	.	.	.	?	.
CCN(CC)CCCN(C(=O)c1ccco1)c1nc(-c2ccc(C)cc2)cs1	18µM	?	?	-85	?	.
CN1CCN2c3ncccc3Cc3ccccc3[C@@H]2C1	.	.	.	.	.	?
SMILES	TDP1 cell CPT	HT1080-NT tox	HT1080 IDH1KD tx	IL1B secr inh	DT40 TDP1 no CPT	ELG1 DNA repair
COc1ccc(CC(=O)NCc2ccc3c(c2)OCO3)cc1	.	.	.	.	.	.
CC(=O)c1ccc(C(=O)Nc2nnc(-c3ccc(Cl)cc3)o2)cc1	9.2µM	?	?	.	9.2µM	?
COCCN(C(=O)COC(=O)C12CC3CC(CC(C3)C1)C2)c1c(N)n(Cc2ccccc2)c(=O)[nH]c1=O	?	.	.	.	?	/
N#Cc1ccc(C23CC4(C2)[C@H](CN(CC2CCCCC2)[C@@H]4c2ccccc2)C3c2ccc(C(F)(F)F)cc2)cc1 (stereo partly specified)	/	/	/	/	/	.
COC(=O)c1ccccc1-c1c2ccc(=N)cc-2oc2cc(N)ccc12	0.73µM	6.5µM	10µM	-92	0.58µM	.
COc1cccc(CN(C)C(=O)CSCC(=O)Nc2ccc(C)cc2)c1OC	?	.	.	.	11.6µM	.
Cc1ccc(/C=N/N(C)S(=O)(=O)c2ccc(C)cc2)cc1	23µM	.	.	.	21µM	.
O=C(O)c1ccc(CS(=O)(=O)c2ccc(Br)cc2)cc1	.	.	.	.	.	.
CN(C(=O)COC(=O)c1ccccc1C(=O)c1ccccc1)c1ccccc1	?	.	.	.	.	.
COc1ccccc1NC(=O)C1CCN(C(=O)c2ccco2)CC1	.	.	.	.	.	.
C[C@@]12CCC(OC(=O)c3ccccc3)CC1CCc1ccccc12 (stereo partly specified)	.	/	/	/	.	/
Cc1cc(=O)[nH]c2cc(N)ccc12	.	/	/	/	.	/
CN(C)C(=O)c1ccc(-c2ccc3ncnc(N(C)Cc4ccco4)c3c2)cc1	5.8µM	/	/	/	?	/
Cc1nc2c3cc(Cl)ccc3n(CCN3CCCCC3)c2s1	21µM	?	?	.	23µM	.
CCOC(=O)CC(S(=O)(=O)c1ccccc1)S(=O)(=O)c1ccccc1	0.58µM	?	21µM	?	0.65µM	/
OC[C@H]1O[C@@H](c2nc3ccc(-c4nc(-c5ccc(Br)cc5)no4)cc3[nH]2)C[C@@H]1O	16.4µM	18.4µM	18.4µM	.	16.4µM	/
CCOc1ccccc1N(CC(=O)N1CCCCCC1)S(=O)(=O)c1ccc(C)cc1	23µM	.	.	.	?	.
CC1=NN(C(=O)Cc2ccc([N+](=O)[O-])cc2)C(O)(c2ccccc2)C1 (stereo unspecified)	4.1µM	?	?	.	5.2µM	.
Cc1nn(C)c(Oc2cccc(C(F)(F)F)c2)c1C#N	.	.	.	.	.	.
O=C(Nc1ccc(Cl)c(Cl)c1)C1CC(=O)N(c2ccc(Br)cc2)C1 (stereo unspecified)	?	?	.[9.24 µM]	-60	?	.
CN1CCN(S(=O)(=O)c2ccc(NC(=O)COc3ccccc3Cl)cc2)CC1	.	.	.	.	.	.
O=C(Nc1ccc(Cl)cc1)c1cc2c(cc1O)[nH]c1ccccc12	3.3µM	15µM	15µM	-95	4.1µM	?
O=C(NCc1ccc2c(c1)OCO2)c1cccnc1Cl	.	.	.	.	.	.
